# Results as given in PubChem BioAssay (Tox21).
# Several values for one entry are separate records, joined by “and”; a condition that tells them apart may be missing. Identical values can stand only once. Results filed as inconclusive are left out. Entries that show only a call come without a potency. Where a structure was tested more than once in an assay, its records may differ in their call. Activity calls are given as the source filed them. Calls come from the whole dose curve; as a rule, active = well fitted curve in the direction sought with a large enough effect in the repeat runs; inconclusive = weak or mixed curves; inactive = no such curve, though single readings can be large; an effect the other way counts as inactive or inconclusive.
# Experiments:
# [1] = qHTS RealTime-Glo MT Cell Viability Assay in HEK293 cells - 16 hour (AID 1224872); note: nearly all actives have a fitted effect of over 50% in size; note: potency is the fitted concentration of half-maximal effect
# In short: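 HEK293 cells seeded with NanoLuc/prosubstrate reagent, rested 5 h at 37 C, then dosed and kept at 37 C up to 40 h. Nonlytic real-time luminescence from viable cells read at 0, 8, 16, 24, 32 and 40 h.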
# [2] = qHTS RealTime-Glo MT Cell Viability Assay in HepG2 cells - 8 hour (AID 1224873); note: nearly all actives have a fitted effect of over 55% in size; note: potency is the fitted concentration of half-maximal effect
# In short: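 HepG2 cells mixed with RealTime-Glo MT reagents (NanoLuc plus cell-permeant prosubstrate) were seeded at 600 cells/well, incubated 5 h at 37 C/5% CO2, then pinned with compounds in DMSO; nonlytic luminescence tracked viability during 40 h treatment.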
# [3] = qHTS RealTime-Glo MT Cell Viability Assay in HEK293 cells - 40 hour (AID 1224874); conditions: RealTime-Glo luminescence; max response: stronger effect = lower value; note: nearly all actives have a fitted effect of over 50% in size; note: potency is the fitted concentration of half-maximal effect
# In short: (§1)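 HEK293 cells mixed with RealTime-Glo reagents (NanoLuc plus cell-permeant prosubstrate) at 600 cells/well, preincubated 5 h at 37 C/5% CO2, then given 23 nL compound in DMSO. Nonlytic luminescence from viable cells was read at 0, 8, 16, 24, 32 and 40 h.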
# [4] = A CellTox Green Cytotoxicity Assay to monitor cytotoxicity in HEK293 cells - 24 hour (AID 1224875); note: nearly all actives have a fitted effect of over 45% in size; note: potency is the fitted concentration of half-maximal effect; for activity change: series mostly up to about 77 µM
# In short: (§2)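 HEK293 cells premixed with CellTox Green dye were seeded at 600 cells/well and left 5 h at 37 C/5% CO2 before pin transfer of 23 nL compound in DMSO. Fluorescence from dye bound to dead-cell DNA was read during 40 h treatment.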
# [5] = A CellTox Green Cytotoxicity Assay to monitor cytotoxicity in HepG2 cells - 16 hour (AID 1224876); note: nearly all actives have a fitted effect of over 45% in size; note: potency is the fitted concentration of half-maximal effect
# In short: (§3)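 HepG2 cells were seeded together with the CellTox Green dye at 600 cells/well, left 5 h at 37 C/5% CO2, then given compounds in DMSO. Fluorescence from dye bound to dead-cell DNA was read repeatedly over 40 h of treatment at 37 C.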
# [6] = qHTS RealTime-Glo MT Cell Viability Assay in HepG2 cells - 32 hour (AID 1224877); note: nearly all actives have a fitted effect of over 55% in size; note: potency is the fitted concentration of half-maximal effect
# In short: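 HepG2 cells (600/well) were dispensed with RealTime-Glo reagents, incubated 5 h at 37 °C, then treated with compounds in DMSO for up to 40 h. Nonlytic NanoLuc luminescence reflecting viable cells was read at each stated time point.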
# [7] = A CellTox Green Cytotoxicity Assay to monitor cytotoxicity in HepG2 cells - 24 hour (AID 1224878); note: nearly all actives have a fitted effect of over 45% in size; note: potency is the fitted concentration of half-maximal effect
# In short: as §3
# [8] = A CellTox Green Cytotoxicity Assay to monitor cytotoxicity in HepG2 cells - 40 hour (AID 1224879); note: nearly all actives have a fitted effect of over 40% in size; note: potency is the fitted concentration of half-maximal effect
# In short: as §3
# [9] = qHTS RealTime-Glo MT Cell Viability Assay in HEK293 cells - 0 hour (AID 1224880); note: top concentration of the series differs between compounds; nearly all actives have a fitted effect of over 45% in size
# In short: as §1
# [10] = A CellTox Green Cytotoxicity Assay to monitor cytotoxicity in HEK293 cells - 32 hour (AID 1224881); note: nearly all actives have a fitted effect of over 40% in size; note: potency is the fitted concentration of half-maximal effect
# In short: as §2
Structure (SMILES),Potency [1],Potency [2],max response [3],Potency [4],Potency [5],Potency [6],Potency [7],Potency [8],Potency [9],Potency [10],Potency [3],"activity change, negative = cytotoxic [6]",cytotoxicity [7],cytotoxicity increase [8],cytotoxicity increase [10]
OC[C@H]1O[C@@H]2O[C@H]3[C@H](O)[C@@H](O)[C@@H](O[C@H]4[C@H](O)[C@@H](O)[C@@H](O[C@H]5[C@H](O)[C@@H](O)[C@@H](O[C@H]6[C@H](O)[C@@H](O)[C@@H](O[C@H]7[C@H](O)[C@@H](O)[C@@H](O[C@H]1[C@H](O)[C@H]2O)O[C@@H]7CO)O[C@@H]6CO)O[C@@H]5CO)O[C@@H]4CO)O[C@@H]3CO,inactive,inactive,-4.99% (inactive) and 23.3% (inactive),inactive,inactive,inactive,inactive,inactive,inactive,inactive,–,–,–,–,–
CC(=O)Nc1ccc2c(c1)Cc1cc(NC(C)=O)ccc1-2,inactive,inactive,1.79% (inactive) and 3.64% (inactive),inactive,inactive,inactive,inactive,inactive,inactive,inactive,–,–,–,–,–
COCCOCCOCCO,inactive,inactive,4.57% (inactive) and 6.41% (inactive),inactive,inactive,–,inactive,inactive,inactive,inactive,–,–,–,–,–
O=C(O)CCCCCCCCCCCC(=O)O,inactive,inactive,7.31% (inactive),inactive,inactive,–,inactive,48.2 µM (active) and inactive,inactive,inactive,–,–,–,–,–
CC1=CC(C)(C)Nc2ccccc21,inactive,inactive,5.64% (inactive) and -19.8% (inactive),inactive,inactive,–,inactive,inactive,inactive,inactive,–,–,–,–,–
Nc1ccc2c(c1)C(=O)c1ccccc1C2=O,inactive,inactive,-23.1% (inactive) and -12.6% (inactive),inactive,inactive,–,inactive,inactive,inactive,inactive,–,–,–,–,–
CC(=O)[C@H]1CC[C@H]2[C@@H]3CC=C4C[C@@H](O)CC[C@]4(C)[C@H]3CC[C@]12C,inactive,inactive,-23.7% (inactive),inactive,–,inactive,inactive,inactive,inactive,inactive,–,–,–,–,–
C[C@]12C=CC(=O)C=C1CC[C@H]1[C@@H]3C[C@@H](O)[C@](O)(C(=O)CO)[C@@]3(C)C[C@H](O)[C@@]12F,inactive,inactive,1.25% (inactive) and 4.53% (inactive),inactive,inactive,–,inactive,inactive,inactive,inactive,–,–,–,–,–
c1ccc2c(c1)ccc1ncccc12,inactive,inactive,-12% (inactive) and -17.1% (inactive),inactive,inactive,inactive,–,inactive,inactive,inactive,–,–,–,–,–
CN1CCOCC1,inactive,inactive,8.86% (inactive) and 4.46% (inactive),inactive,–,inactive,inactive,inactive,inactive,inactive,–,–,–,–,–
Cc1ccc(C(C)(C)C)c(O)c1,inactive,inactive,-23.8% (inactive) and -20.7% (inactive),23.8 µM (active) and 24.5 µM (active),38.9 µM (active),–,38.9 µM (active),34.7 µM (active),inactive,23.8 µM (active) and 21.9 µM (active),–,–,–,–,–
CCCCCC=O,inactive,inactive,-0.468% (inactive) and 7.09% (inactive),inactive,inactive,–,inactive,inactive,inactive,inactive,–,–,–,–,–
Cc1ccc(C)c(O)c1,inactive,inactive,1.95% (inactive) and 4.96% (inactive),inactive,inactive,inactive,–,inactive,inactive,inactive,–,–,–,–,–
O=C(O)c1ccc(O)cc1,inactive,inactive,-0.345% (inactive) and 9.29% (inactive),inactive,inactive,inactive,–,inactive,inactive,inactive,–,–,–,–,–
Nc1cc(Cl)c(N)c(Cl)c1,inactive,inactive,25.2% (inactive),inactive,–,inactive,inactive,inactive,inactive,inactive,–,–,–,–,–
CN(C)CCCN1c2ccccc2Sc2ccc(Cl)cc21,30.9 µM (active) and 21.3 µM (active),54.9 µM (active),–,49 µM (active),49 µM (active) and 21.3 µM (active),–,–,24.5 µM (active) and 21.3 µM (active),–,43.6 µM (active),21.9 µM (active) and 21.3 µM (active),–,–,–,–
CCCOCCO,inactive,inactive,2.92% (inactive) and 1.86% (inactive),inactive,inactive,–,inactive,inactive,inactive,inactive,–,–,–,–,–
CN(C)/N=N/c1nc[nH]c1C(N)=O,inactive,inactive,-18.2% (inactive) and -3.15% (inactive),inactive,inactive,–,inactive,inactive,inactive,inactive,–,–,–,–,–
Nc1cc([N+](=O)[O-])ccc1C(=O)O,inactive,inactive,9.73% (inactive) and 6.1% (inactive),inactive,–,inactive,inactive,inactive,inactive,inactive,–,–,–,–,–
NCCOCCO,inactive,inactive,6.45% (inactive) and 5.26% (inactive),inactive,inactive,–,–,inactive,inactive,inactive,–,–,–,–,–
C=C[C@H]1CN2CC[C@H]1C[C@@H]2[C@@H](O)c1ccnc2ccc(OC)cc12,42.9 µM (active),inactive,–,inactive,inactive,–,–,inactive,inactive,inactive,48.2 µM (active),–,–,–,–

Structure (SMILES),Potency [1],Potency [2],max response [3],Potency [4],Potency [5],Potency [6],Potency [7],Potency [8],Potency [9],Potency [10],Potency [3],"activity change, negative = cytotoxic [6]",cytotoxicity [7],cytotoxicity increase [8],cytotoxicity increase [10]
CC(C)[C@@H]1CC[C@@H](C)CC1=O,inactive,inactive,-0.963% (inactive) and 5.54% (inactive),inactive,inactive,–,inactive,inactive,inactive,inactive,–,–,–,–,–
C=CC(C)(O)CCC=C(C)C (stereo not given),inactive,inactive,3.03% (inactive) and 9.35% (inactive),inactive,inactive,–,–,inactive,inactive,inactive,–,–,–,–,–
O=C(O)c1cc(=O)[nH]c(=O)[nH]1,inactive,inactive,10.8% (inactive) and 0.747% (inactive),inactive,inactive,–,–,inactive,inactive,inactive,–,–,–,–,–
CCC/C=C/C=O,inactive,inactive,-4.27% (inactive) and 1.77% (inactive),inactive,inactive,inactive,–,inactive,inactive,inactive,–,–,–,–,–
O=[Se](O)O,inactive,inactive,–,inactive,–,–,–,24.6 µM (active),inactive,39 µM (active),17.4 µM (active),-0.276% [at 15.8 µM] (inactive),4.65% [at 15.8 µM] (inactive),15.7% [at 15.8 µM] (inactive),-8.61% [at 15.8 µM] (inactive)
Nc1ccc2c(O)cc(S(=O)(=O)O)cc2c1,inactive,inactive,–,inactive,inactive,–,inactive,inactive,inactive,inactive,6.17 µM (active),–,–,–,–
NCCS(=O)(=O)O,inactive,inactive,13.2% (inactive) and 2.94% (inactive),inactive,inactive,–,inactive,inactive,inactive,inactive,–,–,–,–,–
C/C=C/C(=O)N(CC)c1ccccc1C,inactive,inactive,1.07% (inactive) and 4.13% (inactive),inactive,inactive,–,inactive,inactive,inactive,inactive,–,–,–,–,–
C=CCOC(=O)C(=C)C,inactive,inactive,2.76% (inactive) and 2.11% (inactive),inactive,inactive,inactive,–,inactive,inactive,inactive,–,–,–,–,–
CCO[Si](CCCNC(N)=O)(OCC)OCC,inactive,inactive,-7.6% (inactive) and 2.5% (inactive),inactive,inactive,–,–,inactive,inactive,inactive,–,–,–,–,–
IC(I)I,inactive,inactive,7.94% (inactive) and 2.04% (inactive),inactive,inactive,24.5 µM (active) and 17.4 µM (active),–,inactive,inactive,inactive,–,–,–,–,–
Brc1nc2ccccc2s1,inactive,inactive,0.941% (inactive) and 3.88% (inactive),inactive,–,inactive,inactive,inactive,inactive,inactive,–,–,–,–,–
c1ccc2ncccc2c1,inactive,inactive,-2.01% (inactive) and 11.7% (inactive),inactive,–,inactive,inactive,inactive,inactive,inactive,–,–,–,–,–
NCCN,inactive,inactive,7.37% (inactive) and 0.29% (inactive),inactive,inactive,–,inactive,inactive,inactive,inactive,–,–,–,–,–
FC(F)(F)C(Cl)Br (stereo not given),inactive,inactive,-4.81% (inactive) and 5.64% (inactive),inactive,inactive,–,–,inactive,inactive,inactive,–,–,–,–,–
CC(=O)Oc1c(C)c(C)c2c(c1C)CC[C@@](C)(CCC[C@H](C)CCC[C@H](C)CCCC(C)C)O2,inactive,inactive,0.83% (inactive) and -4.95% (inactive),inactive,inactive,–,–,inactive,inactive,inactive,–,–,–,–,–
COc1ccc(C(=O)c2ccccc2O)c(O)c1,inactive,inactive,-10.4% (inactive),inactive,–,inactive,inactive,inactive,inactive,–,–,–,–,–,–
COC(=O)c1ccc(C)cc1,inactive,inactive,1.02% (inactive) and 6.36% (inactive),inactive,inactive,–,inactive,inactive,inactive,inactive,–,–,–,–,–
C=C[C@H]1CN2CC[C@H]1C[C@H]2[C@H](O)c1ccnc2ccc(OC)cc12,inactive,inactive,-26.3% (inactive) and -11.8% (inactive),inactive,inactive,–,inactive,inactive,inactive,inactive,–,–,–,–,–
Cc1ccc(C(C)(C)C)cc1,inactive,inactive,0.538% (inactive),inactive,inactive,–,inactive,inactive,inactive,inactive,–,–,–,–,–
Nc1ccc(O)c(N)c1,inactive,inactive,-10.8% (inactive) and -11.4% (inactive),inactive,–,inactive,–,inactive,–,inactive,–,–,–,–,–
